Holding throughout (assay): Cytotoxic Profiling of Annotated Libraries Using Quantitative High-Throughput Screening (AID 1296008); further: nearly all actives have a fitted effect of over 60% in size
Holding throughout (details): Five cell lines viability, CellTiter-Glo ATP luminescence, 48-72 h; max response: hits give low values

One assay has as its system CRL-7250. Put shortly:
(§1)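 Cytotoxicity was measured as CellTiter-Glo ATP luminescence, read after 10 min at room temperature. Compound treatment of the cells lasted 48 or 72 hr at 37 degrees Celsius in a qHTS format.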

Another assay has as its system HEK293. In a few lines: as §1
For the next assay, the system named is HaCat. In a few lines: as §1
For another assay, the system named is KB-3-1. Put shortly:
as §1

A further assay concerns NIH3T3. Put shortly: as §1

Results filed as inconclusive are left out. A number with no mark means an inactive call. The source made the active and inactive calls. The call rests on the fitted dose curve; in most records, active means well fitted inhibition curve with a large enough effect; inconclusive means small, poorly fitted or top-dose-only effect; inactive means flat fitted curve, though single readings scatter.
On the % scale 0 is the no-effect control and ±100 the full control effect; potency means the concentration at half of the fitted maximal effect.

`C=Cc1cc2oc(-c3ccc(O)c(F)c3)nc2cc1O`: the molecule was classed as inactive in the assay on CRL-7250, in the assay on KB-3-1 and in the assay with NIH3T3. For the same molecule, the max response was -3.32% with HEK293 and -11% with HaCat.

As for `COc1cc([C@@H](O[C@@H]2O[C@H](CO)[C@@H](O)[C@H](O)[C@H]2O)[C@@H]2CO[C@H](c3ccc(O)c(OC)c3)[C@H]2CO)ccc1O`, the result in the assay on CRL-7250 and in the assay with NIH3T3 was inactive. Also, the max response is 2.55% in the assay with HEK293, 0.823% with HaCat and -3.03% in the assay on KB-3-1.

Regarding `C[C@@H]1O[C@@H](OC2C(CO)OC(OCC3OC(OC(=O)[C@]45CCC(C)(C)CC4C4=CCC6[C@@]7(C)CC[C@@H](O)[C@](C)(C(=O)O)C7CC[C@@]6(C)[C@]4(C)CC5)C(O)C(O)C3O)C(O)C2O)[C@H](O)[C@H](O)[C@H]1O` (stereo not given in full), the outcome in the assay on CRL-7250 and in the assay with HaCat was inactive. Further, the max response in the assay with HEK293 is 2.84%; in the assay with KB-3-1, -3.25%; with NIH3T3, -0.476%.

For the molecule `C=CCc1cc(OC)c(OC(C)C(O)c2ccc(O)c(OC)c2)c(OC)c1` (stereo not given), the max response with CRL-7250 was -6.23%; in the assay on HEK293, 0.874%; in the assay on KB-3-1 it was -7.75%; in the assay on NIH3T3 it was -6.43%. The molecule was called inactive in the assay on HaCat.

As to `COc1cccc(Cn2ncc3c4sc(S(C)=O)cc4n(C)c3c2=O)c1` (stereo not given), the max response in the assay on CRL-7250 is 2.15%; with HEK293, -7.28%; in the assay on NIH3T3, 2.83%. For the same molecule, the result in the assay on HaCat and with KB-3-1 was inactive.

Consider `C[C@@H]1O[C@@H](O[C@@H]2\C=C/C=C\C=C/C=C\C[C@H](C)OC(=O)/C=C\[C@H]3O[C@@H]3C[C@H](O)C[C@]3(O)C[C@@H](O)[C@@H](C(=O)O)[C@H](C2)O3)[C@H](O)[C@H](N)[C@@H]1O`, for which the max response in the assay with CRL-7250 is 3.44%; with HEK293 it was 3.56%; with NIH3T3 it was 3.56%. Moreover, the result with HaCat and with KB-3-1 was inactive.

With `C/C=C/C=C/C(=O)OC1CC/C=C/C(O)C(O)C(CCC)OC1=O` (stereo not given), the values for the max response with CRL-7250, with HEK293 and in the assay on KB-3-1 were -18.3%, 4.94% and 4.6%, respectively. Moreover, the molecule was classed as inactive in the assay on HaCat and with NIH3T3.

As for `C[C@]12CC/C(=N\OCC(=O)O)C=C1CC[C@@H]1[C@@H]2[C@@H](O)C[C@@]2(C)[C@H]1CC[C@]2(O)C(=O)CO`, the max response is -6.4% with CRL-7250, 2.89% in the assay with HaCat and -9.49% in the assay with NIH3T3. The molecule was classed as inactive in the assay with HEK293 and in the assay with KB-3-1.

On to `CC1(C)CC2C3=CCC4[C@@]5(C)CC[C@H](OC6OCC(O)C(OC7OC(CO)C(O)C(O)C7O)C6O)C(C)(C)C5CC[C@@]4(C)[C@]3(C)C[C@H](O)[C@@]2(CO)[C@H](OC(=O)c2ccccc2)C1` (stereo not given in full), for which the max response in the assay with CRL-7250 is -5.7%; in the assay on HEK293, -22%; in the assay with KB-3-1 it was -6.42%; in the assay on NIH3T3 it was -2.6%. The molecule was classed as inactive in the assay on HaCat.

As to `CC(C)=CC1C[C@](C)(O)[C@@H]2[C@H]3CCC4[C@@]5(C)CC[C@H](O[C@@H]6OC[C@H](O)[C@H](O[C@@H]7O[C@H](CO[C@@H]8O[C@H](CO)[C@@H](O)[C@H](O)[C@H]8O)[C@@H](O)[C@H](O)[C@H]7O)[C@H]6O[C@@H]6O[C@@H](C)[C@H](O)[C@@H](O)[C@H]6O)C(C)(C)[C@@H]5CC[C@@]4(C)[C@@]34CO[C@@]2(C4)O1` (stereo not given in full), the max response in the assay with CRL-7250 was -1.09%; with HEK293 it was -3.55%; in the assay on HaCat, 4.88%. Also, the molecule was classed as inactive with KB-3-1 and with NIH3T3.

As to `CC1(CO)CCCC2(C)C1C(OC(=O)c1ccccc1)CC1C(=O)OCC12O` (stereo not given), the max response is -1.52% in the assay on CRL-7250, -0.598% in the assay with HEK293 and 5.44% in the assay on KB-3-1. The result with HaCat and in the assay on NIH3T3 was inactive.

Regarding `C=CC(C)(CCC=C(C)C)O[C@@H]1O[C@H](CO)[C@@H](O)[C@H](O)[C@H]1O` (stereo not given in full), the max response in the assay on CRL-7250 was -23.7%; in the assay on HEK293, -6.28%; with HaCat, -2.03%; in the assay with KB-3-1, 6.36%. The molecule was called inactive with NIH3T3.

As for `COc1cc2nc(=NC(=O)c3cccnc3)n3c(c2cc1OC)NCC3`, the max response in the assay with CRL-7250 is 4.99%; in the assay on HEK293, -3.57%. Besides, the Potency in the assay with HaCat is 16.4 µM (active). In addition, the call in the assay with KB-3-1 and in the assay on NIH3T3 was inactive.

Take `C=C1Cc2c(Cl)cc3[nH]c4c5c3c2[C@@]2(O)[C@@H]1C[C@@H]2C(C)(C)O[C@H]5C1CC[C@@]2(O)[C@@]35O[C@@H]3[C@H]3OC(C)(C)[C@H]3O[C@H]5CC[C@]2(C)[C@@]41C` (stereo not given in full): the max response in the assay with CRL-7250 was -4.78%; with HEK293 it was 0.456%; with KB-3-1, 6.12%. For the same molecule, the molecule was called inactive with HaCat and with NIH3T3.

Consider `CC1=C2C3OC(=O)C(C)C3(O)CCC2(C)CCC1` (stereo not given), for which the max response in the assay on CRL-7250 is 4.24%; in the assay with HEK293, 2.89%; in the assay with HaCat, 0.93%; in the assay with KB-3-1, 2.02%. Also, the molecule was called inactive in the assay with NIH3T3.

As to `CC1OC(O[C@@H]2[C@@H](O)[C@H](OC(=O)[C@]34CCC(C)(C)C[C@H]3C3=CCC5[C@@]6(C)CC[C@H](O[C@@H]7O[C@H](C(=O)O)[C@@H](O)[C@H](O[C@@H]8OC[C@@H](O)[C@H](O)[C@H]8O)[C@H]7O[C@@H]7O[C@H](CO)[C@H](O)[C@H](O)[C@H]7O)[C@@](C)(C=O)C6CC[C@@]5(C)[C@]3(C)C[C@H]4O)O[C@H](C)[C@@H]2OC2OC(C)C(OC3OCC(O)C(O)C3O)C(O)C2O)C(O)C(O)C1O` (stereo not given in full), the max response is 4.06% in the assay with CRL-7250, -14.3% in the assay with HEK293, -4.11% in the assay with HaCat and -3.93% in the assay on KB-3-1. For the same molecule, in the assay on NIH3T3, the molecule was classed as inactive.

Source of the values: PubChem BioAssay (NCATS).
